# GFP derepression = qHTS Assay for Epigenetic Modulators; 0.09% of 68,000 active; AID 597, 2007; mouse C127i GFP locus derepression, cytometry, 30 h; Potency, µM (doses to about 46.1 µM)
#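 Locus derepression in mouse mammary C127i cells whose integrated CMV-GFP reporter is normally silent; GFP expression after 30 h compound treatment was quantified by counting fluorescent cells.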
# p53ts 32C kill = qHTS Screen for Compounds that Selectively Target Cancer Cells with p53 Mutations: Cytotoxicity of p53ts Cells at the Permissive Temperature. Potency, µM (titrated, usually from 46.1 µM), most hits filed as cytotoxic. 0.93% of 130,000 active. AID 924, 2007. H1299-p53A138V at 32C, ATP luminescence viability, 24 h; further: nearly all actives have a fitted effect of over 55% in size
#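 ATP-content luminescence (ATPlite) read-out after 24 h compound exposure at 32C in H1299-p53A138V cells (600/well). Tested up to 46 uM. Normalized to DMSO (0%) and 100 uM tamoxifen (100% killing); Hill-fit AC50.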
# Imprint erasure = qHTS Assay for Compounds that Induce Erasure of Genomic Imprints; mouse ES Peg3-LacZ reporter, beta-gal luminescence, 40 h; AID 1948, 2009; Potency, µM (doses to about 60.7 µM), most hits filed as activators; 0.02% of 110,000 active
#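 Gelatin-coated wells received 300 freshly trypsinized female ES cells with a Peg3LacZ-Neo reporter on the maternal allele, then incubated 40 hours at 37C. BetaGlo was added for 5 minutes at room temperature before a single luminescence read.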
# HBB splicing = qHTS Assay for Modulators of Hemoglobin Beta Chain Splicing. AID 925, 2007. Potency, µM (highest dose often 46.1 µM), actives largely listed as activators. 0.06% of 65,000 active. HBB splicing reporter cell assay, activation; EGFP reporter with mutant IVS2-654 intron; response scale: normalised to 500 nM splice-correcting PNA
#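 Compounds were applied for 2 days to HeLa EGFP-654 cells, 500/well in Optimem with 2% FCS. The reporter's EGFP is disrupted by mis-splicing of beta-globin intron IVS2-654. Readout: summed well GFP fluorescence from 488 nm laser scanning; reference was 500 nM antisense […] 654 PNA.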
# p53ts 39C kill = qHTS Screen for Compounds that Selectively Target Cancer Cells with p53 Mutations: Cytotoxicity of p53ts Cells at the Nonpermissive Temperature; H1299-p53A138V viability at 39C, ATP luminescence, 24 h; Potency, µM (top dose mostly 46.1 µM), most hits filed as cytotoxic; AID 902, 2007; 1.5% of 130,000 active; further: nearly all actives have a fitted effect of over 55% in size
# UbGFP stabilizer = Ubiquitin-GFP Assay; Potency, µM (highest dose often 45.9 µM), actives largely listed as activators; 67,000 tested, under 10 active; Ubiquitin-GFP reporter cells, proteasome inhibition, GFP fluorescence; response scale: untreated = 0%, 10 µM MG-132 = 100%; active means well fitted activation curve with a large enough effect, not every such curve was filed as active; inconclusive means small, poorly fitted or top-dose-only effect, or another doubt; inactive means no such curve, though single readings can be large or run the other way
#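 Proteasome blockade was scored as a rise in GFP-expressing U2OS cells carrying a ubiquitin(G76V)-GFP construct, imaged after 4 hr compound treatment at 37 °C across a 46 uM–2.9 nM series.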
# A number is an active result; 0 = inactive; ? = inconclusive; - = no result shown; [ ] = another dose, or the depositor's remark. Most compounds without a hit are left out; they make up all but 1.6% or so of the library. Unless noted, the call rests on the fitted dose curve; in most records, active means well fitted curve in the direction sought with a large enough effect; inconclusive means small, poorly fitted or top-dose-only effect, or another doubt; inactive means no such curve, though single readings can be large; an effect the other way counts as inactive or inconclusive.
SMILES,GFP derepression,p53ts 32C kill,Imprint erasure,HBB splicing,p53ts 39C kill,UbGFP stabilizer
CNc1ccccc1C(=O)O,-,0,0,-,0,-
COc1ccc(C(=O)O)cc1OC,-,0,0,-,0,-
Cc1cccn2c(=O)cc(COc3cccc(NC(=O)COc4ccc(F)cc4)c3)nc12,-,?,0[10.9 µM],-,7.9µM,-
CCCCCCC(C)(C)c1ccc([C@@H]2C[C@H](O)CC[C@@H]2CCCO)c(O)c1,0,13µM,0,-,6.3µM,0
COc1cc2c(cc1OC)-c1c(O)c(OC)cc3c1[C@H](C2)N(C)CC3,-,32µM,0,-,?,-
Cc1ccc(-c2nc(S(=O)(=O)c3ccccc3)c(SCC(=O)NC3CCCCC3)o2)cc1,-,0,0[10.9 µM],-,1.6µM,-
CN[C@@H]1C[C@H](c2ccc(Cl)c(Cl)c2)c2ccccc21,0,0,0,-,25µM,0
CN1C[C@@H](CNC(=O)OCc2ccccc2)C[C@H]2c3cccc4c3c(cn4C)C[C@@H]21,0,-,-,0,-,0
O=C(O)c1cc(O)c(O)c(O)c1,-,13µM,0,0,10µM,-
COc1ccc2nc(N3CCN(C(=O)CS(=O)(=O)c4ccc(C)cc4)CC3)sc2c1,-,11µM,0[10.9 µM],-,7.9µM,-
CC[C@H](CO)NC(=O)[C@@H]1C=C2c3cccc4[nH]cc(c34)C[C@@H]2N(C)C1,0,0,-,0,0,0
C[CH2][Hg][S]c1ccccc1C(=O)O,-,1µM,0,-,1.3µM,-
CN[C@@H]1C[C@@H](c2ccc(Cl)c(Cl)c2)c2ccccc21,0,20µM,0,0,13µM,0
CC1=C2[C@@H]3OC(=O)[C@H](C)[C@H]3CC[C@@]2(C)C=CC1=O,0[9.22 µM],-,-,-,-,0
CCOC(=O)c1ccc(N2C(=O)c3n[nH]c(-c4cccs4)c3C2c2ccc(C(C)(C)C)cc2)cc1 (centres undefined),-,?,0[10.9 µM],-,16µM,-
S=C(S)N1CCCC1,0.63µM,0,0,0,?,0
O=C(O)[C@H]1CCN1,0,0,-,0,0,0
c1cc(OCC2CO2)cc(OCC2CO2)c1 (centres undefined),-,0[1.84 µM],0,0,25µM,-
Cc1ccc(Cl)cc1NC(=O)Cn1c(=O)oc2cc(S(=O)(=O)N3CCCCCC3)ccc21,-,0,0[10.9 µM],-,?,-
C[C@@H]1OC(OC2C(OC3CC[C@@]4(C)C5CC=C6C7CC(C)(C)CC[C@@]7(C(=O)O)CCC6(C)C5(C)CCC4[C@]3(C)CO)OCC(O)C2O)C(O)C(O)C1O (some centres undefined),-,?,0,-,?,-
COc1ccc(NC(=O)c2oc3ccc(S(=O)(=O)N(C)C4CCCCC4)cc3c2C)cc1,-,0,0[10.9 µM],-,?,-
NCCc1c[nH]c2ccccc12,0,0,0,0,0,0
CCCCC[CH2][Hg][S]C1=C2N=CNC2NC(N)=N1 (centres undefined),-,-,0[10.9 µM],-,-,-
S=C=Nc1cccc2ccccc12,-,-,0,0,-,-
CNc1ccc2oc(C[C@H]3O[C@]4(CC[C@H]3C)O[C@H]([C@H](C)C(=O)c3ccc[nH]3)[C@H](C)C[C@H]4C)nc2c1C(=O)O,0,4µM,0,-,3.2µM,0
COc1c(C)cc(Br)cc1C(=O)Nc1ccc(-c2nc3ncccc3o2)cc1,-,0,0[10.9 µM],-,6.3µM,-
CC(=O)[O][Hg][c]1ccccc1,-,1µM,0,0,1.6µM,-
CNCCc1ccc(O)c(O)c1,0,?,0,0,20µM,0
N[C@@H](Cc1cc(O)c(O)cc1O)C(=O)O,0,0,-,0,0,0
CNC(C(=O)c1ccccc1)C(OC)c1ccccc1 (centres undefined),0,0,0,0,0,0

# Screens deposited in PubChem BioAssay by National Center for Advancing Translational Sciences (NCATS).
